IL1B secr inh: blocks inflammasome-driven IL-1 beta release; THP-1 LPS/ATP IL-1B secretion, AlphaLISA, 16 h; hits give low values; activity change, % at 57.5 µM; 4.7% of 360,000 active; AID 743279; in the data active means activity change below about -50%; inconclusive means mostly about -30% to -49%; further: on the % scale 0 is the no-effect control and ±100 the full control effect
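THP-1 cells pretreated 1 hr with compounds (up to 57.5 uM final), then stimulated with LPS (250 ng/mL final) plus ATP (1.25 mM final); secreted IL-1B measured by AlphaLISA after 16 hr, decreased signal indicating inhibition.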
Vif-APOBEC3F blk: Vif-A3F binding inhibition; 0.2% of 390,000 active; HeLa A3F-eYFP + Vif (tagged APOBEC3F with the HIV-1 protein that degrades it), YFP fluorescence increase; AID 602313; Potency, µM (highest dose often 46.1 µM), for the others: top-dose activity, negative = active; further: potency means the concentration at half of the fitted maximal effect; % of control where 0% means no effect; nearly all actives have a fitted effect of over 65% in size
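Fluorescence increase (Ex 488/Em 500-530) after overnight compound treatment at 37 deg C flags inhibition of Vif-driven A3F-eYFP loss in stable HeLa A3F-eYFP/Vif cells seeded overnight beforehand.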
MCF10A rerep: inducers of DNA re-replication in MCF 10A breast cells; MCF 10A DNA re-replication, Hoechst nuclear intensity, 48 h; Potency, µM (titrated, usually from 46.1 µM), for inactives: top-dose activity, positive = re-replication, most hits filed as activators; 2.9% of 350,000 active; further: potency means the concentration at half of the fitted maximal effect; % of control where 0% means no effect; nearly all actives have a fitted effect of over 50% in size
SW480 rereplic: induces DNA re-replication in SW480 colon adenocarcinoma cells | SW480 DNA re-replication, Hoechst DNA content imaging, 48 h | Potency, µM (highest dose often 46.1 µM), without a hit: top-dose re-replication activation, most hits filed as activators | 1.8% of 340,000 active; further: potency means the concentration at half of the fitted maximal effect; % of control where 0% means no effect; nearly all actives have a fitted effect of over 55% in size
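DNA re-replication was detected as more nuclei of elevated Hoechst intensity after 48 hr exposure to compound (23 nL pinned per well of 250 cells).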
Giardia kill: Giardia lamblia killing; Giardia lamblia trophozoite viability; activity change, % at 7.66 µM, hits read low; 0.15% of 340,000 active; in the data active means activity change below about -80%; inconclusive means between about -30% and that limit;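 further: parasites exposed to compound for two days anaerobically before the ATP read; on the % scale 0 is the no-effect control and ±100 the full control effect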
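Compounds were tested on trophozoites seeded at 100 cells/well and held 48 hrs at 37 deg C anaerobically. An ATP-based luminescent kit measured the remaining live cells.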
Vif-APOBEC3G blk: inhibitors of Vif-APOBEC3G interaction. Q9HC16. HeLa A3G-eYFP + Vif (tagged APOBEC3G with the HIV-1 protein that degrades it), YFP fluorescence, overnight. Potency, µM (top dose mostly 46.1 µM), for the others: at the highest dose activity, negative = active, hits mostly inhibitors. 0.076% of 410,000 active; further: potency means the concentration at half of the fitted maximal effect; on the % scale 0 is the no-effect control and ±100 the full control effect; nearly all actives have a fitted effect of over 60% in size
Target sequence (Q9HC16 whole entry, looked up): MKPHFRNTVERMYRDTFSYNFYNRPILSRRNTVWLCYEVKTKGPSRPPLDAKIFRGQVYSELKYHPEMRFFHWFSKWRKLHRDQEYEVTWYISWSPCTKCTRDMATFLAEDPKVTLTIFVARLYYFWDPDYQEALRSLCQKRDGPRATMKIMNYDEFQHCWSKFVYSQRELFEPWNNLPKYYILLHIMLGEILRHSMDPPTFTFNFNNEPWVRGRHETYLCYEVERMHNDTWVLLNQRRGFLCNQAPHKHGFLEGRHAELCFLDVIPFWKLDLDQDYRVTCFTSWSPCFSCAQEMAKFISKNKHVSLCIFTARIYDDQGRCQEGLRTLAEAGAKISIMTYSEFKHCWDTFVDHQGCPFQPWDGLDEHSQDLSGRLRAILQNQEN
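HeLa cells stably expressing Vif and C-terminally eYFP-tagged A3G, seeded overnight at 37 deg C, then exposed to compound by pintool overnight at 37 deg C. Rise in yellow fluorescence (Ex 488/Em 500-530, Acumen) marks blocked Vif-driven A3G degradation.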
Starred values were filed as active, the others as inactive; ? = inconclusive; nt = no result shown; [ ] = another dose, or the depositor's remark. The list is not random: actives were taken first. Their share in the collection is about 6.9%. Unless noted, the call rests on the fitted dose curve; in most records, active means well fitted curve in the direction sought with a large enough effect; inconclusive means small, poorly fitted or top-dose-only effect, or another doubt; inactive means no such curve, though single readings can be large; an effect the other way counts as inactive or inconclusive.

SMILES | IL1B secr inh | Vif-APOBEC3F blk | MCF10A rerep | SW480 rereplic | Giardia kill | Vif-APOBEC3G blk
O=C(NCc1cccc(Cl)c1)NCc1noc2ccccc12 | nt | 3.2% | nt | nt | nt | 1.9%
COC(=O)C(Cc1ccccc1)NC(=O)c1cccc(S(=O)(=O)N(C)C)c1 (centres undefined) | -88.7* | 7.3% | -58.0% | 5.9% | 7.0 | -5.0%
NC(=O)c1ccsc1NC(=O)COC(=O)/C=C/c1ccccc1 | 14.8 | 7.5% | -2.7% | -10.7% | 1.7 | -7.2%
Cc1ccc(CNC(=O)c2cnc3c(-c4ccccc4)c(C)nn3c2C)o1 | nt | -6.1% | nt | nt | nt | -2.5%
CCc1ccccc1NC(=O)c1cc(S(=O)(=O)N(CC)c2ccccc2)ccc1F | nt | -0.6% | nt | nt | nt | 1.6%
NC(=O)c1ccc(Cn2c(C(=O)c3cc(Cl)c(N)c(Cl)c3)c3ccccc3[n+]2[O-])cc1 | 29.0 | -18.1% | 11.6µM* | ? | -0.6 | ?
CCN1C(=O)c2cccc3c(S(=O)(=O)N4CCC(C)CC4)ccc1c23 | 107.0 | 6.5% | 10.3µM* | ? | 11.5 | 2.1%
OC(CN1CCCCC1)Cn1c2ccccc2c2cc(Br)ccc21 (centres undefined) | -75.4* | 18.0% | ? | ? | -10.2 | 3.8%
Cc1nc(Cl)sc1C(=O)Nc1cccc(Cl)c1C | -96.0* | -17.3% | 16.8% | 18.3% | -8.7 | -8.1%
Cc1nc(C(=O)Nc2ccc(Cl)cc2)sc1C1(C)CC(c2cccc([N+](=O)[O-])c2)=NO1 (centres undefined) | -6.1 | -1.7% | 13.3% | 4.7% | -1.7 | 4.6%
N#Cc1c(NC(=O)c2cc(C3CC3)on2)sc2c1CCC2 | 37.4 | -18.3% | 3.26µM* | 20.6µM* | 5.0 | ?
CCN(CC)c1ccc2cc(-c3nc(-c4ccccc4)no3)c(=O)oc2c1 | nt | ? | nt | nt | nt | -34.1%
O=c1/c(=C\c2cccc(O)c2)sc2nc(-c3ccccc3)c(-c3ccccc3)n12 | -74.6* | -4.9% | 4.61µM* | -6.4% | -20.8 | -0.2%
C[C@H](NC(=O)c1cc2c([nH]c3ccccc32)c(-c2ccccc2)n1)C(=O)O | 5.1 | -5.2% | -16.0% | -4.9% | 0.1 | -3.9%
CC(Sc1n[nH]c(N)n1)C(=O)C12CC3CC(CC(C3)C1)C2 (centres undefined) | -12.7 | -4.3% | 5.9% | -17.9% | -14.6 | 5.7%
Cc1c(Cc2ccccc2)c(=O)oc2c(O)c(O)ccc12 | 174.3 | -1.8% | 20.6µM* | ? | -13.8 | 3.1%
O=C1/C(=C/c2ccccc2)CCCc2ccccc21 | -19.3 | -4.6% | 2.8% | 20.2% | 2.8 | -2.2%
CN(C)CCNC(=S)Nc1cccc(Cl)c1 | -66.0* | 1.8% | -1.8% | -0.1% | 15.8 | 1.1%
O=C(CC(=O)c1ccccc1)Nc1ccc(Cl)cc1 | -77.5* | -1.2% | 17.3% | 0.2% | 13.1 | 4.1%
Cc1cc(C(=O)O[C@H]2[C@H](Cc3ccccc3)NS(=O)(=O)[C@H]3C[C@@H]4C=C[C@]23O4)ccc1[N+](=O)[O-] | ? | -1.5% | 13.7% | -11.5% | 12.5 | -0.6%
CC(=O)N1CCc2c(sc3c2c(=O)n(-c2cccc(Cl)c2)c(=O)n3Cc2ccc(F)cc2Cl)C1 | nt | -1.7% | nt | nt | nt | -4.7%
Cc1cc(-c2nn(-c3ccccc3F)cc2CN2CCN(c3ccncc3)CC2)c(C)s1 | -84.6* | -4.2% | ? | ? | 6.3 | 0.9%
COc1ccc(CN([C@H](C)CO)S(=O)(=O)N(Cc2ccccc2)[C@H](CO)C(C)C)cc1 | 0.0 | 1.5% | -11.1% | -15.4% | -13.5 | -1.7%
c1ccc(CN2CCC(Nc3nc(-c4cccnc4)nc4ccccc34)CC2)cc1 | -91.4* | ? | ? | ? | 8.8 | -0.8%
CCc1ccc(C2c3c(oc4ccc(F)cc4c3=O)C(=O)N2c2nc(C)c(C(=O)OC)s2)cc1 (centres undefined) | nt | 3.1% | nt | nt | nt | 1.6%
SMILES | IL1B secr inh | Vif-APOBEC3F blk | MCF10A rerep | SW480 rereplic | Giardia kill | Vif-APOBEC3G blk
COc1cccc(NC(=O)CN(C)C(=O)c2cc(-c3ccco3)nc3ccccc23)c1 | -5.7 | ? | 18.5% | -466.0% | -1.8 | -4.7%
Cc1ccc(-n2c(C)cc(C3N=C(N)Nc4nc5ccccc5n43)c2C)c(C)c1 (centres undefined) | ? | -5.1% | ? | -17.3% | -7.5 | -5.1%
COc1ccccc1N1CCN(C(=O)c2sc3ncnc(N4CCN(c5ccccn5)CC4)c3c2C)CC1 | -75.4* | 6.9% | 18.4µM* | 5.1% | -5.2 | -1.4%
Cc1ccc(OCC(=O)Nc2cccc(C(=O)OCc3cc(=O)n4cc(C)sc4n3)c2)cc1 | nt | -13.3% | nt | nt | nt | -4.9%
Cn1c(=O)c2c(nc(NCCc3ccccc3)n2Cc2cccc(Br)c2)n(C)c1=O | nt | 0.3% | nt | nt | nt | -4.4%
O=C(NCCSCc1c(F)cccc1Cl)C1CCN(S(=O)(=O)Cc2ccccc2)CC1 | nt | 1.7% | nt | nt | nt | 3.5%
CC(Nc1nc(-c2cccnc2)nc2ccccc12)c1ccc(F)cc1 (centres undefined) | -67.8* | 8.8% | ? | 3.7% | 3.0 | 1.0%
COc1ccc(C(CNC(=O)Cc2ccccc2F)N2CCCCC2)cc1 (centres undefined) | 6.0 | -8.6% | -2.9% | -2.4% | -14.4 | 0.1%
Brc1ccc(-c2ccc(/C=N/Nc3nc4ccccc4[nH]3)o2)cc1 | 8.5 | -13.4% | 11.6µM* | 5.8µM* | ? | -0.2%
COc1ccc(-c2csc(N(CCCN(C)C)C(=O)c3cccs3)n2)cc1 | -56.7* | -10.7% | 13.8% | 15.8% | -6.6 | 0.1%
CCC(C)NC(=O)c1cc2c(Cl)nc3ccc(C)cc3c2s1 (centres undefined) | nt | 2.1% | nt | nt | nt | 1.0%
Cc1ccc(Sc2cc(NCCCO)c([N+](=O)[O-])c3nonc23)cc1 | -17.4 | 3.1% | -0.6% | -0.1% | 3.6 | -0.6%
CC/C(=C\c1oc2cc3ccccc3cc2[n+]1CC)Nc1ccccc1 | -106.8* | -1.6% | 23.1µM* | 18.4µM* | 44.0 | 0.4%
O=C1[C@@H]2Cc3c([nH]c4ccccc34)[C@@H](c3ccccc3)N2C(=O)[C@@H]2Cc3c([nH]c4ccccc34)[C@@H](c3ccccc3)N12 | nt | nt | ? | 23.1µM* | nt | nt
Cc1ccnc(NC(=O)c2ccccc2NC(=O)C(C)(C)C)c1 | 49.4 | -4.5% | 16.4µM* | 16.4µM* | -15.6 | -26.0%
O=C(Nc1nc2ccc(Cl)cc2s1)C1CC1 | 25.3 | 4.5% | 1.2% | -8.5% | -17.2 | -0.7%
O=c1ccn([C@@H]2O[C@H](CNCc3c(OCc4ccccc4F)ccc4ccccc34)[C@@H](O)[C@H]2O)c(=O)[nH]1 | -57.8* | nt | nt | nt | nt | -0.2%
O=C1[C@@H](Oc2ccccc2)[C@@H](c2ccncc2)N1c1ccncc1 | -12.9 | -7.0% | 0.184µM* | -61.8% | -19.6 | -4.1%
O=C(CCN1C(=O)/C(=C/c2ccccc2F)SC1=S)NCCc1ccc(O)cc1 | ? | -2.3% | ? | -17.1% | -8.7 | 0.1%
Cc1noc(C(=O)Nc2ccc3c(c2)OCO3)c1Cl | -3.5 | 1.2% | 0.3% | 3.2% | 6.9 | 0.1%
Cc1ccc(C)c(N2CCN(S(=O)(=O)c3ccc(-c4cc(C(F)(F)F)on4)s3)CC2)c1 | nt | 0.4% | nt | nt | nt | 3.5%
COc1ccc(N(C)C2=NS(=O)(=O)c3ccccc32)cc1 | 44.5 | -0.1% | 5.8µM* | 2.59µM* | 13.4 | ?
CCCCn1c(-c2ccccc2)cnc1SCC(=O)NCCc1ccc(OC)c(OC)c1 | -76.6* | 4.8% | -9.5% | 1.6% | 19.1 | 0.0%

Source: PubChem BioAssay (National Center for Advancing Translational Sciences (NCATS))
